The source of these data is PubChem BioAssay.

Active and inactive are the calls of the source.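 The calls were made as follows, unless noted: active = inhibition above 20% together with a positive visual image hit; inconclusive = visual image hit but inhibition not above 20%; inactive = no visual image hit.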

A short description of experiment [1]: inhibitors of TNFa-induced NFkB p65 translocation, primary screen, imaging, HUVEC, MLSMR starter and 10KST1 sets (AID 438).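 Also: compound added about 3h40 before a 20 min TNFalpha stimulation.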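 As to inhibition: signal is the nuclear over cytoplasmic p65 intensity ratio per well.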 Conditions: HUVEC TNFa-induced p65 nuclear translocation; cell count: measured here: nuclei count (cytotoxicity indicator), at 2.08 µM; inhibition: at 2 µM, stronger effect = higher value, 0% TNFa-plus-vehicle, 100% no-TNFa wells.
The nature of experiment [2]: reduction of polyQ htt aggregates in cells – imaging, exon1htt(103Q)mCFP cells, high-content imaging, primary screen (AID 483;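 active = visual image review flags a hit and inhibition of aggregation exceeds 20%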;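 also: compound exposure lasted 3 days before fixation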;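 as to nuclei count: percent of the per-plate median nuclei count of sample wells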). Conditions: exon1htt(103Q)mCFP cell line, aggregate imaging, at 2 µM; inhibition of aggregation: stronger effect = higher value; nuclei count: measured here: cell count, toxicity.
A short description of experiment [3]: endothelial E-selectin expression blockers – imaging, HUVEC, immunofluorescence, MLSMR starter and 10KST1 sets, primary screen (AID 487;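 active = visually confirmed hit in the image check and inhibition above 20%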;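 as to inhibition: signal is fraction of cell area covered by stained E-selectin grains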;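 as to nuclei count: 100% = median nuclei count of all wells on the same plate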). Conditions: HUVEC TNFalpha-induced E-selectin immunofluorescence imaging, at 2 µM; inhibition: stronger effect = higher value; nuclei count: measured here: cell number, toxicity.
For experiment [4], the target named is Voltage-gated potassium channel subunit beta-2 (Rattus norvegicus) (UniProt P62483). Nature of the experiment: inhibitors of rat Kvbeta2 reductase activity – biochemical, NADPH fluorescence, primary screen (AID 622;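 active = fluorescence slope higher than the sample average by over 3 SD, cut at about -0.22 in these data, passing the limit was not always enough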;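 also: slope of raw intensity against log time taken from 70 to 1610 s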). Conditions: recombinant KvBeta, 4-cyanobenzaldehyde reduction, at 10 µM, stronger effect = higher value.
Sequence of Voltage-gated potassium channel subunit beta-2 (Rattus norvegicus) (P62483 whole entry, looked up): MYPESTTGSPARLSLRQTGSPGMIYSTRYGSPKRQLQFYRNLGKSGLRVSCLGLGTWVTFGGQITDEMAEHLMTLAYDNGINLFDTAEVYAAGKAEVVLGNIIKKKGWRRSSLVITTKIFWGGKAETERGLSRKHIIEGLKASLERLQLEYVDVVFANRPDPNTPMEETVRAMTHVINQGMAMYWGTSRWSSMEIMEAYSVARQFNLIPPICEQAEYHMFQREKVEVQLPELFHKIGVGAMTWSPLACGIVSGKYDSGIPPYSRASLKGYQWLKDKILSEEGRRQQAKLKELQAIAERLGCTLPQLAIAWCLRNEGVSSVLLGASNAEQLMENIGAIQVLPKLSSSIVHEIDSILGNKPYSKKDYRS
Experiment [5] shares this target. Nature of the experiment: enhancers of rat Kvbeta2 NADPH turnover – biochemical, NADPH fluorescence, primary screen (AID 623;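 active = NADPH fluorescence slope more negative than the mean of all samples by about 3 SD, 99.7% confidence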;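 also: fluorescence intensity change per second fitted from 20 to 320 s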). To be noted: Recombinant KvBeta, NADPH fluorescence decrease slope, 10 min; at 10 µM; stronger effect = lower value.
Experiment [6] deals with Alpha-2C adrenergic receptor (Homo sapiens) (UniProt P18825). Nature of the experiment: compounds altering alpha2C-coupled GIRK flux – cell-based, HEK293 alpha2C/GIRK1/2, thallium flux, primary screen (AID 624;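 active = fluorescence slope after compound addition differing from the mean of all screened samples at 99.7% confidence, in either direction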;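 also: slope of fluorescence ratio to pre-addition baseline per second over 15 to 24 s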). Conditions: thallium flux BTC fluorescence, at 10 µM, actives lie on both sides.
Sequence of Alpha-2C adrenergic receptor (Homo sapiens) (P18825 whole entry, looked up): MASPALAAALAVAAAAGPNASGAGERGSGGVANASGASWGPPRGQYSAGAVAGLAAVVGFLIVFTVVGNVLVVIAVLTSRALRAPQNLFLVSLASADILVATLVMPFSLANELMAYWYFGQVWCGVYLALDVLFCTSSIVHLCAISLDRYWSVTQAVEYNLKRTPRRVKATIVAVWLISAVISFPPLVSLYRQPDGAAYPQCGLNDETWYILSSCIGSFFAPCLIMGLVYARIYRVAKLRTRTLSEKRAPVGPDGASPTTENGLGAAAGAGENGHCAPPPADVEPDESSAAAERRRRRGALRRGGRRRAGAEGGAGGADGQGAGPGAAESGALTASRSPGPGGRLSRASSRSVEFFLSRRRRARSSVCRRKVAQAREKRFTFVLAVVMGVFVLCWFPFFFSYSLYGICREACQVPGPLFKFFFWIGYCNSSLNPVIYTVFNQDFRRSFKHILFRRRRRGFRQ
Experiment [7] is described as follows: blockers of RIG-like receptor reporter activation – cell-based, Sendai virus stimulus, luciferase, 10K MLSCN set, TLR/RLR signaling modifier project, primary screen (AID 602276;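 active = inhibition at or above 50% at 10 µM; inactive = inhibition below 50%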;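 also: firefly luciferase from ISG56 promoter only with Renilla not read in this screen; 0% = Sendai virus plus DMSO and 100% = medium plus DMSO without virus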). To be noted: HEK293 RL24 IRF3 luciferase reporter, at 10 µM, stronger effect = higher value.
A short description of experiment [8]: TLR3 IRF3 reporter activation blockers – cell-based, poly I:C stimulus, luciferase, 10K MLSCN set, primary screen (AID 602277;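 active = inhibition of the reporter signal at or above 50%; inactive = inhibition below 50%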). Conditions: HEK293-TLR3 RL24 IRF3 luciferase reporter, at 10 µM, stronger effect = higher value.

In the case of `CN(C(=O)c1ccc(S(=O)(=O)NC2CCCC2)cc1)C1CCCCC1`, the cell count in experiment [1] is 685. Moreover, the inhibition in experiment [1] is 2% (inactive); in experiment [3] it was -141% (inactive); in experiment [7], -13.3% (inactive); in experiment [8], -0.726% (inactive). For the same compound, the inhibition of aggregation in experiment [2] was -3.6% (inactive). In addition, the nuclei count in experiment [2] worked out at 103%; in experiment [3], 117%. Further, in experiment [4], the fluorescence slope is -0.455 (inactive). Also, the NADPH fluorescence slope in experiment [5] is 1.5e-05 (inactive). In addition, the slope in experiment [6] was 0.0047 (inactive).

For the compound `COc1ccc(S(=O)(=O)Nc2cccc(C)n2)c2ccccc12`, in experiment [1], the cell count is 713. Also, the inhibition in experiment [1] is 6.1% (inactive); in experiment [3] it was 41.3% (inactive); in experiment [7], -6.27% (inactive); in experiment [8] it was 0.733% (inactive). For the same compound, the inhibition of aggregation in experiment [2] is -1.6% (inactive). The figures for the nuclei count in experiment [2] and in experiment [3] were 76.3% and 92.3%, respectively. In addition, the fluorescence slope in experiment [4] is -0.528 (inactive). The NADPH fluorescence slope in experiment [5] is 2.4e-05 (inactive). Moreover, the slope in experiment [6] was 0.00605 (inactive).

Turning to `C=CCNC(=O)C1CC(=O)N(c2ccc(OCC(=O)Nc3ccc(OC)cc3)cc2)C1` (centres undefined), the cell count in experiment [1] came out at 393. For the same compound, the inhibition in experiment [1] is 0.7% (inactive); in experiment [3], -93.7% (inactive); in experiment [7] it was 5.59% (inactive); in experiment [8], 5.9% (inactive). Further, in experiment [2], the inhibition of aggregation was 7.7% (inactive). Moreover, the nuclei count is 104% in experiment [2] and 128% in experiment [3]. In experiment [4], the fluorescence slope was -0.339 (inactive). Moreover, in experiment [5], the NADPH fluorescence slope was -4.8e-05 (inactive). The slope in experiment [6] is 0.00432 (inactive).

As for `O=C(Cc1c(F)cccc1Cl)Nc1ccncc1`, the cell count in experiment [1] came to 285. The inhibition in experiment [1] is 4.3% (inactive); in experiment [3], -34.2% (inactive); in experiment [7] it was 12.9% (inactive); in experiment [8], 11.9% (inactive). The inhibition of aggregation in experiment [2] is 1% (inactive). Moreover, the nuclei count stood at 104% in experiment [2] and 124% in experiment [3]. The fluorescence slope in experiment [4] was -0.334 (inactive). Further, the NADPH fluorescence slope in experiment [5] was 2.5e-05 (inactive). In addition, the slope in experiment [6] is 0.00621 (inactive).

For the compound `CC(=O)N1CCc2cc(S(=O)(=O)CCC(=O)Nc3cccc(F)c3)ccc21`, the cell count in experiment [1] worked out at 331. Further, the inhibition was -1.4% (inactive) in experiment [1], -19.8% (inactive) in experiment [3], 7.41% (inactive) in experiment [7] and 19.1% (inactive) in experiment [8]. The inhibition of aggregation in experiment [2] was 0.3% (inactive). Besides, the nuclei count was 126% in experiment [2] and 112% in experiment [3]. Also, in experiment [4], the fluorescence slope was -0.369 (inactive). The NADPH fluorescence slope in experiment [5] is -4e-05 (inactive). Also, the slope in experiment [6] is 0.00334 (inactive).

`Cc1ccc(N(Cc2ccco2)C(=O)c2cccc(S(=O)(=O)N(C)C)c2)cc1`: the cell count in experiment [1] came to 357. Further, the inhibition in experiment [1] was 2.1% (inactive); in experiment [3] it was 66% (inactive); in experiment [7] it was 0.154% (inactive); in experiment [8], 14.9% (inactive). Also, the inhibition of aggregation in experiment [2] was 25.6% (inactive). Besides, the nuclei count in experiment [2] is 103%; in experiment [3], 97.5%. The fluorescence slope in experiment [4] is -0.393 (inactive). Further, the NADPH fluorescence slope in experiment [5] was -4.3e-06 (inactive). Also, the slope in experiment [6] is 0.0037 (inactive).

As for `CCN(CC)C(=O)C1CCC(CNS(=O)(=O)c2cccc3cccnc23)CC1` (centres undefined), the cell count in experiment [1] turned out to be 787. In addition, the inhibition in experiment [1] is 4.4% (inactive); in experiment [3] it was -26.3% (inactive); in experiment [7], 11.4% (inactive); in experiment [8], 16.8% (inactive). In addition, in experiment [2], the inhibition of aggregation was -8.4% (inactive). The nuclei count is 94.4% in experiment [2] and 114% in experiment [3]. The fluorescence slope in experiment [4] is -0.497 (inactive). Moreover, the NADPH fluorescence slope in experiment [5] is -2.6e-05 (inactive). Also, the slope in experiment [6] was 0.00724 (inactive).

Take `Cc1cc(NCCN2CCOCC2)n2nc(C)c(-c3ccccc3)c2n1`: in experiment [1], the cell count was 685. Besides, the inhibition is -8.9% (inactive) in experiment [1], -43.4% (inactive) in experiment [3], 4.53% (inactive) in experiment [7] and 3.88% (inactive) in experiment [8]. Besides, the inhibition of aggregation in experiment [2] is -34.5% (inactive). Besides, the nuclei count came out at 118% in experiment [2] and 110% in experiment [3]. In addition, in experiment [4], the fluorescence slope is -0.573 (inactive). Also, in experiment [5], the NADPH fluorescence slope is -2.5e-05 (inactive). In experiment [6], the slope was 0.00587 (inactive).

On to `COc1cc(CN2CCSCC2)cc(OC)c1OC`, for which, in experiment [1], the cell count turned out to be 642. Besides, the inhibition in experiment [1] is -1.9% (inactive); in experiment [3] it was -13.9% (inactive); in experiment [7], -4.06% (inactive); in experiment [8], 20% (inactive). Moreover, the inhibition of aggregation in experiment [2] was 12.3% (inactive). The nuclei count in experiment [2] was determined as 60.4%; in experiment [3], 98.2%. Also, in experiment [4], the fluorescence slope is -0.486 (inactive). Moreover, in experiment [5], the NADPH fluorescence slope was 2.1e-05 (inactive). Besides, in experiment [6], the slope was 0.00258 (inactive).

With `Cc1nnc(Nc2ccccn2)c2ccccc12`, the cell count in experiment [1] stood at 657. Also, the inhibition was 7.2% (inactive) in experiment [1], -61.4% (inactive) in experiment [3], 8.64% (inactive) in experiment [7] and 13.2% (inactive) in experiment [8]. Further, the inhibition of aggregation in experiment [2] is 8.1% (inactive). Also, the nuclei count in experiment [2] is 104%; in experiment [3] it was 109%. Also, the fluorescence slope in experiment [4] is -0.465 (inactive). Besides, in experiment [5], the NADPH fluorescence slope is -4.2e-05 (inactive). The slope in experiment [6] is 0.00477 (inactive).

Turning to `COCCN(C(=O)CNC(=O)c1ccco1)C(C(=O)NC1CCCCC1)c1cccc(OC)c1` (centres undefined), the cell count in experiment [1] is 650. The inhibition in experiment [1] was -9.5% (inactive); in experiment [3], 37% (inactive); in experiment [7], 5.23% (inactive); in experiment [8], 36.9% (inactive). Besides, the inhibition of aggregation in experiment [2] is 15.9% (inactive). Moreover, the nuclei count was found to be 104% in experiment [2] and 101% in experiment [3]. In addition, the fluorescence slope in experiment [4] is -0.444 (inactive). In addition, the NADPH fluorescence slope in experiment [5] is -2e-05 (inactive). In experiment [6], the slope is 0.00264 (inactive).

As for `Nc1ccc(-n2c(N)c(C(=O)NCc3ccc4c(c3)OCO4)c3nc4ccccc4nc32)cc1`, in experiment [1], the cell count came to 334. The inhibition in experiment [1] was -17.4% (inactive); in experiment [3] it was -16.4% (inactive); in experiment [7] it was 20.1% (inactive); in experiment [8] it was 3.26% (inactive). The inhibition of aggregation in experiment [2] was 16.7% (inactive). The nuclei count is 93.9% in experiment [2] and 117% in experiment [3]. Also, in experiment [4], the fluorescence slope was -0.476 (inactive). For the same compound, the NADPH fluorescence slope in experiment [5] was -3e-05 (inactive). Also, the slope in experiment [6] is 0.00435 (inactive).

`O=C(CS(=O)(=O)c1cn(Cc2ccc(Cl)cc2)c2ccccc12)N1CCOCC1`: the cell count in experiment [1] is 531. The inhibition is 4.3% (inactive) in experiment [1], -8.5% (inactive) in experiment [3], 5.23% (inactive) in experiment [7] and 17.5% (inactive) in experiment [8]. Besides, the inhibition of aggregation in experiment [2] was 37.8% (inactive). Also, the nuclei count was found to be 91.1% in experiment [2] and 110% in experiment [3]. Further, the fluorescence slope in experiment [4] is -0.504 (inactive). The NADPH fluorescence slope in experiment [5] is 7.7e-07 (inactive). Moreover, in experiment [6], the slope is 0.00671 (inactive).

Consider `COc1ccc(OC)c(C2=NOC(C(=O)Nc3cc(C)nn3-c3ccccc3)C2)c1` (centres undefined), for which the cell count in experiment [1] is 605. The inhibition is 5.8% (inactive) in experiment [1], 10.7% (inactive) in experiment [3], 7.53% (inactive) in experiment [7] and 19.2% (inactive) in experiment [8]. Further, in experiment [2], the inhibition of aggregation was -4.1% (inactive). Also, the nuclei count in experiment [2] is 84.1%; in experiment [3], 107%. In addition, in experiment [4], the fluorescence slope is -0.605 (inactive). Also, the NADPH fluorescence slope in experiment [5] is -4.8e-05 (inactive). In addition, the slope in experiment [6] is 0.00657 (inactive).
